Source: PubChem BioAssay

Key:
[1] = tested on: Human papillomavirus type 1a protein E7 (residues 44-93); assay: small molecules binding HPV E7 44-93 – biochemical, small-molecule microarray, residues 44-93, 635 nm fluorescence, primary screen (AID 1108); details: fluorescence 635 nm, higher = more signal;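 further: E7 fragment applied at 1 µg/mL in TBST for 1 h at 4 C; score combines spot fluorescence with its signal to noise ratio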
[2] = hepatitis C replication reporter changes, two-sided – Huh7 cells, luciferase reporter, HCV replication inhibitor project, primary screen (AID 1109); details: Huh7 HCV replicon luciferase reporter, 48 h; higher = more signal;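 further: huh7 hepatoma cells harbouring a luciferase neomycin HCV replicon reporter; luciferase luminescence as measure of HCV replicon replication; test concentration not given here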
[3] = molecular target: Left-right determination factor 2 (Homo sapiens) (UniProt O00292); assay: small molecules binding LEFTY2 protein – biochemical, small-molecule microarray, 635 nm fluorescence scan, primary screen (AID 1110); details: higher = more signal
[4] = molecular target: Calmodulin-1 (Homo sapiens) (UniProt P0DP23); assay: small molecules binding calmodulin-1 with EGTA – biochemical, small-molecule microarray, Cy5-labelled CALM1, profiling panel (AID 1111); details: Cy5-CALM1 binding fluorescence, higher = more signal;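 further: labelled calmodulin applied in Tris saline Tween buffer holding calcium plus EGTA and DTT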
[5] = molecular target: Calmodulin-1 (Homo sapiens) (UniProt P0DP23); assay: small molecules binding Ca-loaded calmodulin-1 – biochemical, small-molecule microarray, Cy5-labelled CALM1, plus calcium, artefact control for SMM control-protein annotation, profiling panel (AID 1112); details: Cy5-CALM1 binding fluorescence, higher = more signal;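 further: score merges spot fluorescence with signal to noise from triplicate slides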
[6] = probe aWnt5a binding to arrayed compounds – biochemical, biotinylated probe, 635/667 nm fluorescence, primary screen (AID 1113); details: small-molecule microarray, higher = more signal;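 further: score merges 667 nm fluorescence intensity with signal-to-noise per printed feature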
[7] = probe aShh binding to arrayed compounds – biochemical, biotinylated probe, 635/667 nm fluorescence, primary screen (AID 1114); details: small-molecule microarray, higher = more signal;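 further: probe is biotin-labelled aShh protein from a stem cell growth factor screen; measures binding of labelled protein to compounds printed on the slide; score merges feature fluorescence at 667 nm with signal-to-noise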
[8] = probe aNog binding to arrayed compounds – biochemical, biotinylated probe, 635/667 nm fluorescence, primary screen (AID 1115); details: small-molecule microarray, higher = more signal;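 further: probe is biotinylated aNog protein used at 0.15 µg/mL for 1 h at 4 C; z-score combines 667 nm fluorescence of each spot with its signal to noise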
[9] = molecular target: Torsin-1A-interacting protein 1 (Homo sapiens) (UniProt Q5JTV8); assay: compound microarray binding of lysate hLAP1 – cell lysate, small-molecule microarray, COS7 lysate, 635/667 nm fluorescence, primary screen (AID 1116); details: 635 nm fluorescence, higher = more signal
[10] = molecular target: Alpha-bungarotoxin (Bungarus multicinctus) (UniProt P60615); assay: compounds binding labelled alpha-BTX control protein – biochemical, small-molecule microarray, Alexa647 label, 635/667 nm fluorescence, artefact control for SMM control protein annotation, profiling panel (AID 1117); details: alpha-BTX-A647 binding fluorescence, higher = more signal
Chain of Alpha-bungarotoxin (Bungarus multicinctus) (P60615 whole entry, looked up): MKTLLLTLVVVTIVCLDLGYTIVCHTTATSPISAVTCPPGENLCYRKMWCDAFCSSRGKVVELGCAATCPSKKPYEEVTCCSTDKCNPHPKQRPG

Chain of Left-right determination factor 2 (Homo sapiens) (O00292 whole entry, looked up): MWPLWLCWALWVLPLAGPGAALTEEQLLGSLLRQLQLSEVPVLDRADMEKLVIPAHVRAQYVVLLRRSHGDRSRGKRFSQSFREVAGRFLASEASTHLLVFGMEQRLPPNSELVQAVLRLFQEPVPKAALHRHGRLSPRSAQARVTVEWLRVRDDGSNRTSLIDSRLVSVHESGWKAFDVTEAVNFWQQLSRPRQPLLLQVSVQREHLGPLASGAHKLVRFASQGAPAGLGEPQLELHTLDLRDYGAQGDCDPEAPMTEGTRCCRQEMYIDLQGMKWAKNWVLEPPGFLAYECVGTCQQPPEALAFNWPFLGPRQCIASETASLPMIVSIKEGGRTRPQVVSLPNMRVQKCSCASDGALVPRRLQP
Chain of Torsin-1A-interacting protein 1 (Homo sapiens) (Q5JTV8 whole entry, looked up): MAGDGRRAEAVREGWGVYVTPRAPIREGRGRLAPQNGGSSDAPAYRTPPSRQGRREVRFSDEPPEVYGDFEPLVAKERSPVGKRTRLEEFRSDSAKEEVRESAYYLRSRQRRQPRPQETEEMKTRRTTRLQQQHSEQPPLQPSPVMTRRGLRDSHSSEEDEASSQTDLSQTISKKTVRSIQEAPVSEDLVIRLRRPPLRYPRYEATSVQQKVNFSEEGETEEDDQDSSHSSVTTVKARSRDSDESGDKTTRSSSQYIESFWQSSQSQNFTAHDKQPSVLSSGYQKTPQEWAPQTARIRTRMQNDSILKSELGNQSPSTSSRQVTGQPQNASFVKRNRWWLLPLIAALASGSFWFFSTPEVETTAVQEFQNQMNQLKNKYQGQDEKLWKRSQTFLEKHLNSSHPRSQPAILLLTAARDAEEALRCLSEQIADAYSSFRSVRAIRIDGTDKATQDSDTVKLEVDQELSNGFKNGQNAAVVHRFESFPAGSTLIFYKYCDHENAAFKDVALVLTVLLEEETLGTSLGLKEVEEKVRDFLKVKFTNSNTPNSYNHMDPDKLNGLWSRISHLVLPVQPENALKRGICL

Row | SMILES | composite z-score [1] | z-score [2] | composite z-score [3] | composite z-score [4] | composite z-score [5] | composite z-score [6] | composite z-score [7] | composite z-score [8] | composite z-score [9] | composite z-score [10]
1 | O=C(O)C1N=C(c2ccc(OCCCO)cc2)N(c2ccccc2)O1 (stereo not given) | 1.13 | -0.643 | 0.509 | 0.37 | -0.218 | -0.0478 | -0.0769 | -0.402 | 0.435 | 0.447
2 | C=C(CCCC)/C(=C/C[C@H](OC(C)=O)c1ccc(OCCO)cc1)c1cnc2ccccc2c1 | 1.43 | -2.43 | 0.52 | -0.185 | -0.378 | -0.101 | -0.0035 | -0.483 | 0.491 | 1.85
3 | CCCC[C@@H]1C[C@H]1[C@@H](NC(=O)c1cccnc1)c1ccc(Cl)cc1 | -1.05 | -2.14 | -2.99 | 0.867 | 1.69 | -0.191 | -0.509 | 0.526 | -0.553 | -1.36
4 | [N-]=[N+]=NCc1ccccc1[C@@H]1OC(c2ccc(OCCCO)cc2)=N[C@]1(CCS(=O)(=O)c1ccccc1)C(N)=O | 1.5 | 1.35 | 0.767 | 0.731 | 0.242 | 0.164 | 0.5 | 0.769 | 1.81 | 2.19
5 | CN1C(=O)C2C=CC(C(O)c3ccc(F)cc3)N(N(c3ccccc3)c3ccccc3)C2C1=O (stereo not given) | 1.11 | -0.0952 | -0.698 | 0.49 | -0.235 | -0.0236 | -0.152 | -0.55 | 0.154 | 0.633
6 | CCOC(=O)[C@H]1C/C=C/C[C@H](C(=O)OCC)C(=O)O[C@H]2[C@@H](OC)O[C@H](CO)[C@@H](OC(=O)c3ccc(Br)cc3)[C@@H]2OC1=O | 0.215 | -2.74 | 0.466 | 0.389 | 0.502 | -0.0704 | 0.134 | 0.0795 | 0.863 | 0.369
7 | O=c1cccc(-c2ccccc2Cl)o1 | 0.201 | -0.143 | -0.12 | -0.559 | -0.503 | -0.124 | 0.0952 | -0.593 | 0.21 | -0.183
8 | C=C(CCCC)/C(=C/C[C@H](OC(C)=O)c1ccccc1OCCO)c1cnc2ccccc2c1 | 0.984 | -2.75 | 0.0641 | -0.0602 | -0.796 | -0.0718 | -0.0709 | -0.327 | 0.469 | 0.887
9 | O=C(O)[C@H](Cc1ccccc1)n1cc(-c2ccccc2)nn1 | 0.52 | 0.36 | 0.506 | 0.14 | -0.372 | -0.152 | -0.237 | 0.297 | 0.635 | 0.327
10 | CN(C)CCCCCCNC(=O)[C@@H]1C[C@@H]2C(=O)N3CCC[C@H]3C(=O)N2[C@@H]1c1ccc(O)cc1 | 1.42 | 1.49 | 1.5 | -1.95 | -1.42 | -0.062 | 0.42 | -0.364 | 2.23 | 2.36
11 | O=C1C2C=CC(C(O)C=Cc3ccc([N+](=O)[O-])cc3)N(n3cnnc3)C2C(=O)N1Cc1ccccc1 (stereo not given) | 1.34 | -0.93 | -0.368 | 0.596 | -0.143 | 0.0633 | -0.0035 | 0.977 | 0.832 | 1.39
12 | C=CC[C@]1(C(N)=O)N=C(c2ccc(OCCCO)cc2)O[C@H]1c1ccccc1 | -0.434 | -0.31 | -0.524 | 0.27 | -0.665 | -0.0685 | 0.401 | 0.041 | 1.59 | 0.947
13 | [N-]=[N+]=Nc1ccccc1[C@H]1OC(c2ccc(OCCCO)cc2)=N[C@@]1(Cc1ccccc1)C(=O)N1CCOCC1 | 1.1 | -2.37 | 0.103 | 2.25 | 0.937 | -0.0748 | 0.886 | 0.88 | 1.32 | 1.73
14 | COc1ccc(-c2cc3c(c(Cc4ccccc4)n2)[Si](C(C)C)(C(C)C)OC3)cn1 | -0.864 | -0.421 | -0.0979 | -0.646 | 0.0817 | -0.13 | -0.0849 | -0.0855 | -0.0516 | -0.26
15 | CC(=O)NCCCC[C@@H]1NC(=O)[C@H]2C[C@@H](C(=O)O)[C@@H](c3ccc(O)cc3)N2C1=O | 1.12 | -3.1 | 1.08 | 0.192 | -0.548 | 0.0825 | 0.108 | 0.005 | 0.0682 | 0.626
16 | COC(=O)c1c2oc(c1C(=O)OC)C(=O)NC1(CCCCC1)c1cn(nn1)C[C@H](Cc1ccccc1)NC(=O)N[C@H](CO)CC2 | 0.973 | -0.791 | 0.23 | 0.0166 | -0.396 | -0.0955 | -0.237 | -0.321 | 0.227 | 0.531
17 | O=C(CS)NCCCCCNC(=O)[C@@H]1C[C@@H]2C(=O)NCC(=O)N2[C@@H]1c1ccc(O)cc1 | 0.722 | 0.627 | 0.31 | -0.0523 | -0.109 | -0.165 | -0.0709 | -0.122 | -0.0104 | -0.581
18 | CC(C)NC(=O)[C@@H]1c2ccccc2C(=O)N(C(C)C)[C@H]1c1ccc(CO)cc1 | 1.42 | -0.152 | -0.597 | -0.639 | -0.128 | -0.228 | -0.291 | -0.196 | 1.69 | -0.558

Row | SMILES | composite z-score [1] | z-score [2] | composite z-score [3] | composite z-score [4] | composite z-score [5] | composite z-score [6] | composite z-score [7] | composite z-score [8] | composite z-score [9] | composite z-score [10]
19 | NCCCCCCNC(=O)[C@H]1C[C@H]2C(=O)N[C@@H](Cc3ccccc3)C(=O)N2[C@H]1c1cccc(OCCO)c1 | 0.694 | 0.794 | 0.146 | 2.14 | 0.857 | -0.0718 | 0.356 | 0.0574 | 1.6 | 0.576
20 | COc1cc2c(cc1OC)CN(C(=O)[C@H]1[C@@H]3C(=O)O[C@@H](c4ccccc4)[C@@H](c4ccccc4)N3[C@@H](c3ccccc3OCCO)[C@]13C(=O)Nc1ccc(C#CCCO)cc13)CC2 | 1.37 | -1.79 | 0.61 | 0.234 | -0.114 | 0.0136 | -0.138 | 0.194 | 0.532 | 0.862
21 | COCCOC(=O)N1C(=O)[C@@]2(c3cc(C#CCCO)ccc31)[C@H](c1ccc(O)cc1)N1[C@H](c3ccccc3)[C@H](c3ccccc3)OC(=O)[C@H]1[C@@H]2C(=O)N1CCN(c2ncccn2)CC1 | 1.17 | -0.305 | 0.613 | 1.42 | 0.374 | 0.594 | 0.918 | 2.56 | 1.68 | 1.47
22 | CN(C)CCCC[C@@H]1NC(=O)[C@H]2C[C@@H](C(=O)NCCCCCN)[C@@H](c3cccc(OCCO)c3)N2C1=O | 0.474 | 0.0761 | 0.669 | 2.22 | 1.51 | 0.233 | 0.351 | 0.863 | 2.53 | 1.44
23 | CCCC=C(CCC)[C@@H](NS(=O)(=O)c1ccc(Cl)cc1)c1ccc(C(=O)OC)cc1 | 1.31 | 0.677 | -0.0953 | -0.246 | -0.526 | -0.183 | -0.0386 | -0.201 | 0.892 | 1.29
24 | COc1ccccc1CN1C(=O)c2ccccc2[C@@H](C(=O)NCc2ccccc2)[C@@H]1c1ccc(CO)cc1 | 0.841 | -1.01 | 0.0458 | -0.473 | -0.181 | -0.124 | -0.374 | -0.416 | 0.404 | 1.78
25 | Cc1c(NC(=O)/C(C#N)=C/c2cccc([N+](=O)[O-])c2)c(=O)n(-c2ccccc2)n1C | 0.785 | -1.44 | 0.285 | 0.619 | -0.249 | -0.0819 | -0.0793 | -0.346 | 0.38 | 0.0071
26 | COC(=O)C(CC#Cc1ccc2c(c1)[C@]1(C(=O)N2)[C@H](c2ccccc2OCCO)N2[C@H](c3ccccc3)[C@H](c3ccccc3)OC(=O)[C@H]2[C@@H]1C(=O)O)C(=O)OC | 1.43 | -0.567 | 0.17 | 1.61 | 0.701 | 0.0597 | 0.218 | 0.0258 | 0.967 | 1.94
27 | O=C(NC1CC1)[C@@H]1c2ccccc2C(=O)N(C2Cc3ccccc3C2)[C@H]1c1ccc(CO)cc1 | 1.32 | -0.865 | 0.716 | -0.199 | -0.253 | -0.0512 | -0.457 | -0.608 | 0.599 | 0.154
28 | CCC(CC)C(O)C1C=CC2C(=O)N(c3ccccc3)C(=O)C2N1Nc1ccccc1 (stereo not given) | 1.29 | 0.372 | 0.0874 | 1.58 | 0.415 | 0.216 | -0.16 | 2.01 | 0.671 | 1.02
29 | COCCOC(=O)N1C(=O)[C@@]2(c3ccccc31)[C@H](c1ccc(OCCO)cc1)N1[C@H](c3ccccc3)[C@H](c3ccccc3)OC(=O)[C@H]1[C@@H]2C(=O)N1CCc2cc(OC)c(OC)cc2C1 | 1.16 | -2.15 | 1.03 | 1.2 | 0.0721 | -0.001 | 0.0141 | 0.603 | 0.977 | 2.23
30 | COCCOC(=O)N1C(=O)[C@@]2(c3ccccc31)[C@H](C(N)=O)[C@H]1C(=O)O[C@H](c3ccccc3)[C@H](c3ccccc3)N1[C@@H]2c1ccc(O)cc1 | 1.37 | -0.328 | 0.113 | 0.0186 | -0.346 | -0.199 | -0.0769 | -0.334 | -0.602 | -0.364
31 | NC(=O)[C@@H]1[C@H]2C(=O)O[C@H](c3ccccc3)[C@H](c3ccccc3)N2[C@H](c2ccc(OCCO)cc2)[C@@]12C(=O)Nc1ccc(C#CC3=CCCCC3)cc12 | 1.36 | -3.2 | 0.759 | 0.658 | -0.223 | 0.0182 | 0.031 | 0.0415 | 1.06 | 0.711
32 | COCCOC(=O)N1C(=O)[C@@]2(c3ccccc31)[C@H](C(=O)N1CCc3cc(OC)c(OC)cc3C1)[C@H]1C(=O)O[C@H](c3ccccc3)[C@H](c3ccccc3)N1[C@@H]2c1ccc(O)cc1 | 1.13 | -0.515 | 0.337 | 1.38 | 0.116 | -0.0125 | -0.0769 | 0.511 | 1.94 | 1.65
33 | NC(=O)[C@@]1(Cc2ccccc2)N=C(c2ccc(OCCCO)cc2)O[C@H]1c1ccccc1 | -1.02 | -0.605 | -0.949 | 1.19 | 1.2 | -0.11 | 0.629 | 1.06 | 3.1 | -0.387
34 | COCCCNC(=O)[C@@]1(Cc2ccccc2)N=C(c2ccc(OCCCO)cc2)O[C@H]1c1ccccc1CN=[N+]=[N-] | 0.596 | -2.86 | 0.0508 | 2.14 | 0.451 | 0.0445 | 0.496 | 1.36 | 2.35 | 2.23
35 | C#CCN(C/C=C/c1ccccc1)[C@H](CO)c1ccccc1 | -0.414 | -1.74 | 0.171 | -0.653 | -0.472 | -0.0919 | -0.262 | -0.326 | -0.0349 | -0.0338
